# Most compounds without a hit are left out; they make up all but 6.2% or so of the library.
# ATXN viability = reduces viability in counter-screen for ATXN expression inhibitors; S2 cells (HEK-293 line with an ATXN2-luciferase reporter) viability, CellTiter-Fluor protease fluorescence, 24 h; Potency, µM (titrated, usually from 56.7 µM), usual class: cytotoxic; 400,000 compounds, 0.49% hits; note: nearly all actives have a fitted effect of over 40% in size
# KB-3-1 tox = kills parental KB-3-1 adenocarcinoma cells; Potency, µM (series often up to 46.1 µM), hits mostly cytotoxic; 400,000 compounds, 1.4% hits; KB-3-1 viability, CellTiter-Glo ATP luminescence, 72 h; note: % is set by controls: 0 for no effect and ±100 for the full control effect; nearly all actives have a fitted effect of over 60% in size
#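 Viability of parental KB-3-1 cells, measured by CellTiter-Glo luminescence, followed a 72 h incubation at 37 °C with pinned compounds in phenol-red-free DMEM containing 10% FBS.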
# HT1080-NT tox = kills 2HG-producing HT-1080-NT fibrosarcoma cells | HT-1080-NT fibrosarcoma viability, CellTiter-Glo ATP luminescence, 48 h | Potency, µM (highest dose often 46.1 µM), inactives show top-dose activity, negative = less viability, most hits filed as cytotoxic | 360,000 compounds, 1.6% hits | AID 686970;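 note: NT is the 2HG producing partner of a matched IDH1 knockdown line; 0% = DMSO-treated cells and -100% = media-only wells without cells; nearly all actives have a fitted effect of over 55% in size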
#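 Fibrosarcoma NT cells, 750 per well in 5% FBS RPMI, were exposed to compound for 48 hours. Viability: CellTiter-Glo luminescence.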
# ATXN2 expr inh = inhibitors of ATXN2 expression; 360,000 compounds, 0.72% hits; AID 1745845; Potency, µM (highest dose often 57 µM), for inactives: top-dose activity change, negative = inhibition, hits mostly inhibitors; HEK-293 ATXN2-luciferase reporter, luminescence, 24 h; note: % is set by controls: 0 for no effect and ±100 for the full control effect; nearly all actives have a fitted effect of over 55% in size
#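 ATXN2-luciferase reporter cells (luciferase flanked by upstream and downstream ATXN2 gene portions) were treated 24 h at 37 °C with compounds at up to 57 uM. SteadyGlo luminescence gave expression; GF-AFC fluorescence gave viability.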
# HT1080 IDH1KD tx = toxicity to HT-1080 IDH1 knockdown cells (counter line). HT-1080 IDH1 knockdown viability, ATP luminescence, 48 h. Potency, µM (doses to about 46.1 µM), for inactives: top-dose activity, negative = toxicity, most hits filed as cytotoxic. 360,000 compounds, 2% hits. AID 686971;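 note: 0% = DMSO wells and -100% = cell-free medium wells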
#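 Viability of IDH1-knockdown HT-1080 fibrosarcoma cells was assessed by CellTiter-Glo after 48 h at 37 °C with titrated compound; concentration-effect curves were classified by fit quality and response size.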
# KB-V1 cytotox = KB-V1 MDR subline cytotoxicity. 400,000 compounds, 3.4% hits. Potency, µM (series often up to 46.1 µM), most hits filed as cytotoxic. KB-V1 MDR cells viability, CellTiter-Glo, 72 h; note: % is set by controls: 0 for no effect and ±100 for the full control effect; nearly all actives have a fitted effect of over 60% in size
#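 KB-V1 MDR subline cells in DMEM (phenol-red free, 10% FBS) exposed to compounds in qHTS concentration series for 72 h at 37 degrees C. Viability read by CellTiter-Glo luminescence; concentration-effect curves fitted after normalization and correction.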
# Numbers without * were called inactive; i = inactive; u = inconclusive; x = no result shown; ! = not confirmed by another sample. Calls come from the whole dose curve; as a rule, active = well fitted curve in the direction sought with a large enough effect; inconclusive = small, poorly fitted or top-dose-only effect, or another doubt; inactive = no such curve, though single readings can be large; an effect the other way counts as inactive or inconclusive. Potency is the fitted concentration of half-maximal effect.
SMILES,ATXN viability,KB-3-1 tox,HT1080-NT tox,ATXN2 expr inh,HT1080 IDH1KD tx,KB-V1 cytotox
CCNC(=S)NNC(=O)c1csc2c1CCCC2,i,i,-25%,-3%,u,26µM*
CN(C)CCCNc1ncnc2oc(-c3ccccc3)c(-c3ccccc3)c12,i,u,u,2%,23µM*,i
CCOc1ccc(OCC)c(NC(=O)C2COc3ccccc3O2)c1 (centres undefined),i,i,2%,-12%,-11%,21µM*
Cc1cc(C(=O)CSc2nnc(-c3cccs3)n2Cc2ccccc2)c(C)n1C,i,i,-5%,-1%,-5%,i
CCOCCCNc1ncnc2c1[nH]c1ccccc12,i,u,-6%,-26%,-16%,u
N#CC1=C(N)Oc2c(ccc3ccccc23)C1c1cccs1 (centres undefined),u,0.89µM*,2µM*,45%,1.3µM*,5µM*
CC(=O)c1cccc(S(=O)(=O)N2CCC(C(=O)O)CC2)c1,i,i,11%,x,8%,i
CCn1c(CSc2nc(C)cc(C)n2)nnc1SCC(=O)N1CCCc2ccccc21,i,i,7%,2%,-3%,21µM*
Cn1ncc2c(NCc3ccc(F)cc3)ncnc21,x,i,x,x,x,i
CC1CCc2sc3ncnc(N4CCOCC4)c3c2C1 (centres undefined),i,i,-23%,5%,-20%,i
CN(C)/C=C1\C(=O)ON=C1c1ccccc1,i,i,-12%,5%,15%,i
S=C1NC[C@H](CC2CCCCC2)N1CC1CCCCC1,18µM*,i,u,32µM*,u,i
COc1ccc(OC)c(CC(=O)NC(c2ccccc2)c2ccccc2)c1,i,i,-8%,-4%,-13%,i
COc1ccc(C(=O)NCCCNC(=O)c2cnccn2)cc1Br,i,i,0%,2%,14%,i
CN(C)C(=O)CSc1ncccc1-c1nc2ccccc2[nH]1,i,i,16%,4%,15%,i
O=C(Nc1ccccc1)Nc1nnc(-c2ccncc2)s1,x,18µM*,x,x,x,u
O=C(c1cc2nc(-c3ccccc3)cc(-c3ccccc3)n2n1)N1CCCC1,i,i,-1%,-16%,7%,i
S=C(NCc1cccc(Cl)c1)NC1CCCCC1,i,u,-1%,-1%,-1%,18µM*
CCC1CN(CCNC(=O)c2ccc(C#CC(C)(C)O)cc2)Cc2cc(OC)ccc2O1 (centres undefined),i,x,x,x,x,x
Cc1ccc(Sc2cc(C(=O)NCCN(C)C)c3ccccc3n2)cc1,i,i,u,x,-23%,i
Cc1ccc(S(=O)(=O)N2CCOCC2)cc1NC(=O)c1cc2c(s1)CCC2,u,i,0%,-2%,2%,i
COc1cccc(-n2c(SCc3ccccc3C)nc3c([nH]c4ccccc43)c2=O)c1,i,i,x,12%,x,23µM*
CCCCCCCCCCCCCCCC[n+]1cccc(C(=O)N(CC)CC)c1,32µM*,13µM*!,u,32µM*!,21µM*!,i
O=c1oc2ccc(Br)cc2cc1S(=O)(=O)c1ccc(F)cc1,x,29µM*,u,u,15µM*,u
CN(Cc1nccs1)C(=O)c1cc(COc2cccc3cnccc23)on1,u,i,23µM*,x,9.2µM*,i
SMILES,ATXN viability,KB-3-1 tox,HT1080-NT tox,ATXN2 expr inh,HT1080 IDH1KD tx,KB-V1 cytotox
OC1CCCN(Cc2cccc3ccccc23)C1 (centres undefined),i,i,3%,0%,5%,i
O=C(NCC(=O)N1CCN(Cc2ccccc2)CC1)c1ccc(Cl)cc1,i,u,17%,-34%,-4%,i
COC(=O)/C(=C\Nc1ccc(OC)cc1)NC(=O)c1ccc(Cl)cc1Cl,i,u,-4%,2%,-20%,i
O=C(O)c1ccc(N2CCCCCC2)c(N2C(=O)c3ccccc3C2=O)c1,i,i,17%,-2%,15%,i
COc1ccc(CNc2nc3ccccc3n2CCN2CCCCC2)c(OC)c1,u,i,-13%,-23%,-25%,18µM*
CCN(CC)c1ccc(/C=N/N=C(c2ccccc2)c2ccccc2)c(O)c1,i,i,-6%,2%,-23%,u
Cc1ccc(S(=O)(=O)NCc2ccccc2)cc1C(=O)N1CC(C)CC(C)C1 (centres undefined),i,i,8%,-2%,1%,13µM*
C(=Cc1c[nH]c2ccccc12)c1ccc2ccccc2n1,x,i,16µM*,-71%,23µM*,i
CCc1nc2ccc(C(=O)N(C)C(C)C)cn2c1N(CC)Cc1cccc(Br)c1,u,i,-7%,-24%,-7%,i
COc1ccc(CNn2c(-c3cccs3)nc3ccccc3c2=O)cc1OC,i,i,-27%,-17%,-28%,23µM*
CCOC(=O)c1c(C)n(-c2ccc(C)cc2)c2ccc(OCC(O)CNCC3CCCO3)cc12 (centres undefined),u,u,u,u,-27%,u
COc1cccc(-c2cc(=O)c3cc(NC(=O)c4ccccc4)ccc3[nH]2)c1,u,1.6µM*,3.7µM*,-16%,3.7µM*,i
O=C(c1ccc(N2CCCC2)c([N+](=O)[O-])c1)N1CCN(S(=O)(=O)c2ccccc2)CC1,i,i,14%,-21%,3%,i
O=C(Nc1cccc(F)c1)C1CCN(c2nnnn2-c2ccccc2)CC1,i,u,0%,-15%,-7%,u
COc1cc2nc(CN(C)Cc3nc4ccccc4c(=O)[nH]3)[nH]c(=O)c2cc1OC,i,i,18µM*,0%,7.1µM*,i
CCOc1ccc(C(C(=O)NCC2CCCO2)N(C(=O)c2snc(C(N)=O)c2N)c2ccc(F)cc2)cc1 (centres undefined),i,i,1%,-7%,0%,i
CCOc1cccc(CN2CCC(n3cc(C(=O)N4CCCCC4)nn3)CC2)c1O,i,x,x,x,x,x
COc1ccc(CCNC(=O)C(C)n2c(=O)cc(C(F)(F)F)c3c(C)nn(C)c32)cc1OC (centres undefined),i,i,x,-19%,x,i
O=C(CSc1nc2ccccc2c(=O)n1NC(=O)Cc1ccccc1)NCc1ccccc1,i,i,8%,10%,0%,i
CN1CCN(C(=O)c2cc3nc(-c4ccccc4)cc(-c4ccccc4)n3n2)CC1,i,i,15µM*,-13%,u,i
